# Values joined by “and” are separate entries in the source; they are usually repeats but may differ in a detail not shown here. Equal entries are not always repeated. Results filed as inconclusive are left out. Active and inactive are the calls of the source. Unless noted, no cut-off is given here; in the data, nearly all actives have AC50 up to about 26 µM.
# Columns and labels:
# [1] = viability loss in pontine glioma line – cell-based, SU-DIPG-XXV, MIPE5.0, CellTiter-Glo, qHTS, dose response (AID 1347065); settings: CellTiter-Glo ATP luminescence;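 note: cells exposed to compound for 48 hours before ATP readout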
# [2] = SU-DIPG-VI glioma cell viability, MIPE4.0 library, CellTiter-Glo luminescence, qHTS (AID 1347066; cut-off not given, nearly all actives have AC50 up to about 30 µM;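 note: cells exposed to compound for 48 hours before readout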); settings: CellTiter-Glo ATP luminescence
# [3] = JHH-DIPG-1 glioma cell viability, MIPE5.0 library, CellTiter-Glo luminescence, qHTS (AID 1347067); settings: JHH-DIPG-1 glioma viability, CellTiter-Glo ATP luminescence;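 note: cells exposed to compound for 48 hours before readout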
# [4] = SU-DIPG-XXV glioma cell viability, MIPE5.0 library, qHTS (AID 1347068; cut-off not given, nearly all actives have IC50 up to about 30 µM)
# [5] = sensitizers of A549 cells to miR-34 induction, primary screen, imaging, A549 dox-inducible miR-34, nuclei and caspase counts (AID 1347080;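 active = compounds whose cell count with miR-34 switched on is under 0.7 times the count with it off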); settings: A549 miR-34 inducible, Hoechst nuclei count, 48 h
# [6] = target: NAD(+) hydrolase SARM1 (Homo sapiens) (UniProt Q6SZW1); experiment: SARM1 TIR NADase inhibitors, cell lysate, NAD-Glo luminescence (AID 1508614;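 active = compound whose remaining NAD level is above about 45 nM, limit read from the data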;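 note: higher remaining NAD means stronger inhibition of SARM1 NADase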); settings: SAM-TIR HEK293T lysate NADase, at 1 µM, stronger effect = higher value
# [7] = target: Mitogen-activated protein kinase 7 (Homo sapiens) (UniProt Q13164); experiment: ERK5 transactivation activators in reporter cells, primary screen, cell-based, HTS (AID 1508626;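 active = luciferase signal above three times the same-plate solvent-only control wells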;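 note: luciferase driven by Gal4-ERK5 fusion binding five Gal4 sites before minimal TATA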); settings: HeLa Gal4-ERK5 transactivation, 18 h, at 5 µM, stronger effect = higher value
# [8] = LFS_MB_P medulloblastoma growth inhibition, cell-based, chromothripsis tumors, cisplatin or BGB combos (AID 1671449; in the data active = inhibition above about 80%;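 note: cells exposed for 96 hours; 0% = vehicle DMSO and 100% = killing by high DMSO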); settings: LFS_MB_P medulloblastoma cells
# [9] = HDN33 neuroblastoma growth inhibition, cell-based, chromothripsis tumors, cisplatin or BGB combos (AID 1671450; in the data active = inhibition above about 80%;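 note: cells exposed to compound for four days; 0% = vehicle DMSO and 100% = cell killing by high DMSO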); settings: HDN33 neuroblastoma cells, stronger effect = higher value
# [10] = ICB984 medulloblastoma cell growth inhibition, synergistic combos for chromothripsis tumors, cisplatin or BGB combos (AID 1671451; call rule not given here;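 note: cells exposed for 96 hours before readout; 0% = vehicle DMSO and 100% = killing by high DMSO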); settings: ICB984 medulloblastoma cells, drug combinations, stronger effect = higher value
# [11] = LFS_MB_1R medulloblastoma cell growth inhibition, synergistic combos for chromothripsis tumors, cisplatin or BGB combos (AID 1671452; in the data active = inhibition above about 80%;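 note: cells exposed for 96 hours before readout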); settings: LFS_MB_1R medulloblastoma cells, stronger effect = higher value
# [12] = HTB85 osteosarcoma cell growth inhibition, synergistic combos for chromothripsis tumors, BGB or cisplatin IC20 combos (AID 1671453; in the data active = inhibition above about 80%;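 note: cells exposed for 96 hours before readout; 0% = vehicle DMSO and 100% = high DMSO killing control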); settings: HTB85 osteosarcoma cells, drug combinations, stronger effect = higher value
# [13] = CRL2098 osteosarcoma cell growth inhibition, synergistic combos for chromothripsis tumors, BGB or cisplatin IC20 combos (AID 1671454; in the data active = inhibition above about 80%;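 note: cells exposed for 96 h before readout; 0% = vehicle DMSO and 100% = killing by high DMSO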); settings: CRL2098 osteosarcoma cells, drug combinations, stronger effect = higher value
# [14] = HD-MB03 medulloblastoma cell growth inhibition, synergistic combos for chromothripsis tumors, BGB or cisplatin IC20 combos (AID 1671455; in the data active = inhibition above about 83%;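 note: 0% = vehicle DMSO and 100% = high DMSO as cytotoxic control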); settings: HD-MB03 medulloblastoma cells, stronger effect = higher value
# [15] = inhibitors of Cryptococcus chitosan production, flow cytometry, Cibacron Brilliant Red staining (AID 1347148; call rule not given here;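 note: compound exposure lasted three days at 37 degrees C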); settings: Cryptococcus neoformans chitosan, stronger effect = lower value; at 10 µM unless noted
# [16] = phospholipid biosynthesis inhibitors in animal cells, primary screen, cell-based, LOPAC library, screen 4 (AID 1347384; call rule not given here); settings: phospholipid biosynthesis inhibition screen, at 10 µM
# [17] = survival rescue of mitochondrial mutant cells in low glucose, primary screen, MELAS cybrids, Rieske KO mouse fibroblasts, CellTiter-Glo (AID 1508586;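 active = mean z-score across replicates of 1.96 or higher in either the MELAS or the Rieske mutant cell line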;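 note: z relative to plate mean and SD of compound and empty wells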)
# [18] = viability rescue of complex I mutant cybrids, primary screen, cell-based, galactose medium, ATP luminescence (AID 1645843;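 active = z-score of at least 1.8 in each of two replicates, scored against plate mean and spread of sample wells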;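 note: positive z means more ATP and so rescue of galactose-driven cybrid death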); settings: complex I mutant cybrid cells, 72 h, stronger effect = higher value
# [19] = at 0.5 µM, stronger effect = higher value
# [20] = measured here: combination with BGB IC20, at 0.005 µM
# [21] = measured here: combination with BGB IC40, at 0.005 µM
# [22] = measured here: combination with BGB IC40, at 0.05 µM
# [23] = measured here: combination with cisplatin, at 0.5 µM, stronger effect = higher value
# [24] = measured here: combination with cisplatin, at 5 µM, stronger effect = higher value
# [25] = measured here: with BGB IC20 combination, at 0.5 µM
# [26] = measured here: with cisplatin IC20 combination, at 0.5 µM
# [27] = measured here: 5 uM single agent, at 5 µM
# [28] = measured here: combination with cisplatin, at 0.5 µM
# [29] = measured here: combination with cisplatin, at 5 µM
# [30] = measured here: with BGB IC20, at 0.5 µM
# [31] = measured here: with BGB IC20, at 5 µM
# [32] = measured here: with cisplatin IC20, at 0.5 µM
# [33] = measured here: with cisplatin IC20, at 5 µM
# [34] = measured here: combination with BGB at IC20, at 0.5 µM
# [35] = measured here: combination with cisplatin at IC20, at 0.5 µM
# [36] = measured here: combo with BGB at IC20, at 0.5 µM
# [37] = measured here: combo with cisplatin at IC20, at 0.5 µM
# [38] = MELAS cybrid survival, CellTiter-Glo 48 h, stronger effect = higher value
# [39] = Rieske KO mouse fibroblast survival, CellTiter-Glo 72 h
# Sequence of Mitogen-activated protein kinase 7 (Homo sapiens) (Q13164 whole entry, looked up, the tested form may be a part): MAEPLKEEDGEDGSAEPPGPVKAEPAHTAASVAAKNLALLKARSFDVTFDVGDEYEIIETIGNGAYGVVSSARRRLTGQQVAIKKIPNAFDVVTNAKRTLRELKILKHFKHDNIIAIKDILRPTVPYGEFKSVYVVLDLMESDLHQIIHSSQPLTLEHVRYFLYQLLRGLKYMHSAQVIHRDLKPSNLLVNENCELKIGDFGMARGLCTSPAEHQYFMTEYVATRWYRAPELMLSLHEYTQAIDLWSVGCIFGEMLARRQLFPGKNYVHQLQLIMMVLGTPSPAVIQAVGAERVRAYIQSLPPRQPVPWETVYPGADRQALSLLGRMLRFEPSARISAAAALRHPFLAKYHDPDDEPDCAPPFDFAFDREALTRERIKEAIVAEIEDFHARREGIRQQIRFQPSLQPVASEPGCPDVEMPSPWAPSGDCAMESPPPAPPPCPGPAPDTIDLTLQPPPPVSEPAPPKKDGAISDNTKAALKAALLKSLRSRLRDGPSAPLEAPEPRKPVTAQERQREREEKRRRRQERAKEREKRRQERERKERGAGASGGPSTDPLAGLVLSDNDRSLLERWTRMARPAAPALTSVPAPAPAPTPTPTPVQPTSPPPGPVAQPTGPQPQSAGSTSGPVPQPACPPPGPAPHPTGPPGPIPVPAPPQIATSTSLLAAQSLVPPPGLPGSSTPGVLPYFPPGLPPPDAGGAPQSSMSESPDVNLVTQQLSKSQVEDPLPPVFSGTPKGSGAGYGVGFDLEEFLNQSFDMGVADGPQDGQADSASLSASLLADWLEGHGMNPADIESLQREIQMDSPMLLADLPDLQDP
# Sequence of NAD(+) hydrolase SARM1 (Homo sapiens) (Q6SZW1 whole entry, looked up, the tested form may be a part): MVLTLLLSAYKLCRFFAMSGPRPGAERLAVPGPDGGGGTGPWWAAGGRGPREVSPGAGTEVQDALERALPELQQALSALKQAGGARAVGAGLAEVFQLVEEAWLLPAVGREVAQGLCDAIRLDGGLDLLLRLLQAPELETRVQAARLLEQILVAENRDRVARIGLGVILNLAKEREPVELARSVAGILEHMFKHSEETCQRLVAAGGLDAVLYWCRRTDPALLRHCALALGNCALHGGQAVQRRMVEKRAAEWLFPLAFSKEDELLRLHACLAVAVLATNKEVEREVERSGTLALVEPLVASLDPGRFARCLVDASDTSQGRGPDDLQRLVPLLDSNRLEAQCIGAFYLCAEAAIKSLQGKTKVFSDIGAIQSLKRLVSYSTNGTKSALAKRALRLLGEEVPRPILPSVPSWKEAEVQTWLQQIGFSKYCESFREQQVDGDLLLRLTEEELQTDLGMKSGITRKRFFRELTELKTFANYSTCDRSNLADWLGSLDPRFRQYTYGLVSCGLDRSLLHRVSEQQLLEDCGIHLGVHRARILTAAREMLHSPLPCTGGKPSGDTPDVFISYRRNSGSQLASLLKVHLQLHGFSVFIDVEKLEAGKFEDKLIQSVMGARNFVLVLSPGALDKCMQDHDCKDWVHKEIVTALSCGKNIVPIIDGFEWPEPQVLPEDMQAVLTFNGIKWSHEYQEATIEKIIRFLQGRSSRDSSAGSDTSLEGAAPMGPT
smiles,measurement,setting,value
S=P(N1CC1)(N1CC1)N1CC1,outcome,[1],inactive
same,outcome,[2],inactive
same,outcome,[3],inactive
same,outcome,[4],inactive
same,fold change,"[5]; stronger effect = lower value, cell number ratio, induced over uninduced",0.906 (inactive)
same,fold change,[5]; measured here: relative caspase fold change +Dox/-Dox,2.37
same,cell count,"[5]; measured here: total cells with miR-34 induction, stronger effect = lower value",2790
same,cell count,[5]; measured here: total cells without miR-34 induction,3080
same,remaining NAD,[6],10 nM (inactive)
same,luciferase signal,[7],40 AU (inactive)
same,inhibition,[8]; [19],-23.2% (inactive) and -26.3% (inactive)
same,inhibition,[8]; [20],4.28% and -9.96%
same,inhibition,[8]; [21],-18.6% and -23.3%
same,inhibition,[8]; [22],-9.26% and -20.5%
same,inhibition,[8]; [23],-29.9% and -42.7%
same,inhibition,[8]; [24],-29% and -10.5%
same,inhibition,"[9]; BGB combo, at 5 µM",10.9% and 17%
same,inhibition,[9]; at 0.5 µM,-22.8% (inactive) and -4.61% (inactive)
same,inhibition,"[9]; cisplatin combo, at 5 µM",-33.8% and -6.48%
same,inhibition,[9]; [25],-8.9% and -5.09%
same,inhibition,[9]; [26],-36% and 8.65%
same,inhibition,"[9]; single agent, at 5 µM",-17.8% and -15.5%
same,inhibition,"[10]; BGB IC20 combo, at 0.005 µM",-28.8% and -30.2%
same,inhibition,"[10]; BGB IC40 combo, at 0.005 µM",-42.6% and -1.02%
same,inhibition,"[10]; BGB IC40 combo, at 0.05 µM",-71.3% and -1.28%
same,inhibition,[10]; at 0.5 µM,-28.5% (inactive) and -18.4% (inactive)
same,inhibition,"[10]; cisplatin combo, at 0.05 µM",-78.1% and -1.28%
same,inhibition,"[10]; cisplatin combo, at 0.5 µM",-36.2% and -27%
same,inhibition,"[10]; cisplatin combo, at 5 µM",-39.5% and -6.98%
same,inhibition,[10]; [27],-8.68% and -10.4%
same,inhibition,[11]; at 0.5 µM,-9.66% (inactive) and -3.23% (inactive)
same,inhibition,[11]; [22],-28.2% and 8.25%
same,inhibition,[11]; [28],-26.8% and 11.1%
same,inhibition,[11]; [29],-75% and -8.13%
same,inhibition,[12]; at 0.5 µM,-27.7% (inactive) and -19.6% (inactive)
same,inhibition,[12]; [30],-28% and -46.5%
same,inhibition,[12]; [31],12.6% and 4.5%
same,inhibition,[12]; [32],-41.1% and -12.7%
same,inhibition,[12]; [33],-24.2% and -0.841%
same,inhibition,"[12]; single agent, at 5 µM",-13.2% and -18.3%
same,inhibition,[13]; at 0.5 µM,-50.3% (inactive) and -34.6% (inactive)
same,inhibition,[13]; [34],-22.9% and -20.1%
same,inhibition,[13]; [35],-36.2% and -49.4%
same,inhibition,[14]; at 0.5 µM,-12.6% (inactive) and -4.94% (inactive)
same,inhibition,[14]; [36],-12.8% and -2.1%
same,inhibition,[14]; [37],-11.1% and -9.72%
COc1ccc(C2CNC(=O)C2)cc1OC1CCCC1 (stereo not given),outcome,[1],inactive
same,outcome,[2],inactive
same,outcome,[3],inactive
same,outcome,[4],inactive
same,fold fluorescence,[15],10.1 [at 181.6 µM] (inactive)
same,outcome,[16],inactive
same,remaining NAD,[6],10 nM (inactive)
same,luciferase signal,[7],72 AU (inactive)
COC(=O)[C@@H]1[C@H]2C[C@H]3c4[nH]c5ccccc5c4CCN3C[C@@H]2CC[C@@H]1O,outcome,[1],inactive
same,outcome,[2],inactive
same,outcome,[3],inactive
same,outcome,[4],inactive
same,outcome,[16],inactive
same,z-score,[17]; [38],0.194 (inactive) and -0.872 (inactive)
same,z-score,[17]; [39],0.2 and -0.116
same,remaining NAD,[6],10 nM (inactive)
same,luciferase signal,[7],44 AU (inactive)
same,z-score,[18],0.525 (inactive) and 0.82 (inactive)
CN1C(C(=O)Nc2ccccn2)=C(O)c2sccc2S1(=O)=O,outcome,[1],inactive
same,outcome,[2],inactive
same,outcome,[3],inactive
same,outcome,[4],inactive
same,z-score,[17]; [38],-0.378 (inactive) and 0.116 (inactive) and -0.742 (inactive)
same,z-score,[17]; [39],0.123 and -0.0171 and -1.25
same,remaining NAD,[6],10 nM (inactive)
same,luciferase signal,[7],180 AU (inactive)
same,z-score,[18],-0.07 (inactive)
NS(=O)(=O)c1cc2c(cc1Cl)NC(C(Cl)Cl)NS2(=O)=O (stereo not given),outcome,[1],inactive
same,outcome,[2],inactive
same,outcome,[3],inactive
same,outcome,[4],inactive
same,z-score,[17]; [38],-0.307 (inactive) and 0.588 (inactive) and 0.372 (inactive)
same,z-score,[17]; [39],0.662 and 0.211 and -0.506
same,remaining NAD,[6],10 nM (inactive)
same,luciferase signal,[7],48 AU (inactive)
same,z-score,[18],-0.19 (inactive)
Nc1nc2c(ncn2COC(CO)CO)c(=O)[nH]1,outcome,[1],inactive
same,outcome,[2],inactive
same,outcome,[3],inactive
same,outcome,[4],inactive
same,outcome,[16],inactive
same,remaining NAD,[6],10 nM (inactive)
same,inhibition,[8]; [19],-14.4% (inactive)
same,inhibition,[8]; [20],-4.12%
same,inhibition,[8]; [21],-22.8%
same,inhibition,[8]; [22],1.72%
same,inhibition,[8]; [23],-35.5%
same,inhibition,[8]; [24],126%
same,inhibition,"[9]; BGB combo, at 5 µM",30.5%
same,inhibition,[9]; at 0.5 µM,-5.69% (inactive)
same,inhibition,"[9]; cisplatin combo, at 5 µM",55%
same,inhibition,[9]; [25],-10.7%
same,inhibition,[9]; [26],0.325%
same,inhibition,"[9]; single agent, at 5 µM",66%
same,inhibition,"[10]; BGB IC20 combo, at 0.005 µM",-34.3%
same,inhibition,"[10]; BGB IC40 combo, at 0.005 µM",-7.26%
same,inhibition,"[10]; BGB IC40 combo, at 0.05 µM",96.7%
same,inhibition,[10]; at 0.5 µM,-23.8% (inactive)
same,inhibition,"[10]; cisplatin combo, at 0.05 µM",96.7%
same,inhibition,"[10]; cisplatin combo, at 0.5 µM",-39.7%
same,inhibition,"[10]; cisplatin combo, at 5 µM",-4.59%
same,inhibition,[10]; [27],-6.09%
same,inhibition,[11]; at 0.5 µM,26.9% (inactive)
same,inhibition,[11]; [22],-58.1%
same,inhibition,[11]; [28],61.8%
same,inhibition,[11]; [29],106%
same,inhibition,[12]; at 0.5 µM,-13.4% (inactive)
same,inhibition,[12]; [30],-37.4%
same,inhibition,[12]; [31],32.5%
same,inhibition,[12]; [32],-11.6%
same,inhibition,[12]; [33],68.7%
same,inhibition,"[12]; single agent, at 5 µM",71%
same,inhibition,[13]; at 0.5 µM,2.15% (inactive)
same,inhibition,[13]; [34],2.66%
same,inhibition,[13]; [35],0.146%
same,inhibition,[14]; at 0.5 µM,-7.18% (inactive)
same,inhibition,[14]; [36],-5.76%
same,inhibition,[14]; [37],-11.1%
Cc1cc(C(C)(C)C)c(O)c(C)c1CC1=NCCN1,outcome,[1],inactive
same,outcome,[2],inactive
same,outcome,[3],inactive
same,outcome,[4],inactive
same,outcome,[16],inactive
same,z-score,[17]; [38],-0.371 (inactive) and 0.43 (inactive) and 0.93 (inactive)
same,z-score,[17]; [39],0.698 and 0.504 and 0.891
same,remaining NAD,[6],10 nM (inactive)
same,luciferase signal,[7],28 AU (inactive)
same,z-score,[18],0.16 (inactive) and -0.235 (inactive) and 0.51 (inactive)
Nc1nnc(-c2cccc(Cl)c2Cl)c(N)n1,outcome,[1],inactive
same,outcome,[2],inactive
same,outcome,[3],inactive
same,outcome,[4],inactive
same,outcome,[16],inactive
same,z-score,[17]; [38],1.04 (inactive) and -0.0755 (inactive) and -0.75 (inactive)
same,z-score,[17]; [39],-2.18 and 0.0455 and -0.484
same,remaining NAD,[6],10 nM (inactive)
same,luciferase signal,[7],44 AU (inactive)
same,z-score,[18],0.675 (inactive) and 0.31 (inactive) and 0.775 (inactive)
CC1(C)NC(=O)N(c2ccc([N+](=O)[O-])c(C(F)(F)F)c2)C1=O,outcome,[1],inactive
same,outcome,[2],inactive
same,outcome,[3],inactive
same,outcome,[4],inactive
same,outcome,[16],inactive
same,z-score,[17]; [38],1.34 (inactive)
same,z-score,[17]; [39],-0.252
same,remaining NAD,[6],10 nM (inactive)
same,luciferase signal,[7],100 AU (inactive)
same,z-score,[18],-0.59 (inactive) and -0.55 (inactive)
CCCCCN(C)CCC(O)(P(=O)(O)O)P(=O)(O)O,outcome,[1],inactive
same,outcome,[2],inactive
same,outcome,[3],inactive
same,outcome,[4],inactive
same,outcome,[16],inactive
same,remaining NAD,[6],10 nM (inactive)

# — PubChem BioAssay
